Assay [1] deals with thyroid hormone receptor (rat, GH3 cells). The experiment in a line: qHTS assay to identify small molecule agonists of the thyroid receptor (TR) signaling pathway (AID 743066). Further: potency means the concentration at half of the fitted maximal effect. On the technique in general: In qHTS, concentration-response curves come from the screen itself.
The target of assay [2] is Estrogen receptor (Homo sapiens) (UniProt P03372). Briefly: qHTS assay to identify small molecule antagonists of the estrogen receptor alpha (ER-alpha) signaling pathway (AID 743069; active means well fitted curve in the direction sought with a large enough effect in the signal ratio in the repeat runs, not every such curve was filed as active; inconclusive means weak or mixed curves, or effect the other way; inactive means no such curve, though single readings can be large or run the other way; the % refers to the signal ratio). Put shortly:
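Fluorescence intensity from a beta-lactamase FRET substrate served as the read-out. Cells: HEK293 with stably integrated ER-alpha-UAS-bla reporter. Agonist 17beta-estradiol was co-added with compounds; incubation 18 hr at 37C, substrate 2 hr at room temperature.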

The nature of assay [3]: qHTS assay to identify small molecule antagonists of the estrogen receptor alpha (ER-alpha) signaling pathway - cell viability counter screen (AID 743074). Further: nearly all actives have a fitted effect of over 45% in size.
For assay [4], the target named is Estrogen receptor (Homo sapiens) (UniProt P03372). Briefly: qHTS assay to identify small molecule agonists of the estrogen receptor alpha (ER-alpha) signaling pathway (AID 743075). Further: potency means the concentration at half of the fitted maximal effect.
Chain of Estrogen receptor (Homo sapiens) (P03372 whole entry, looked up): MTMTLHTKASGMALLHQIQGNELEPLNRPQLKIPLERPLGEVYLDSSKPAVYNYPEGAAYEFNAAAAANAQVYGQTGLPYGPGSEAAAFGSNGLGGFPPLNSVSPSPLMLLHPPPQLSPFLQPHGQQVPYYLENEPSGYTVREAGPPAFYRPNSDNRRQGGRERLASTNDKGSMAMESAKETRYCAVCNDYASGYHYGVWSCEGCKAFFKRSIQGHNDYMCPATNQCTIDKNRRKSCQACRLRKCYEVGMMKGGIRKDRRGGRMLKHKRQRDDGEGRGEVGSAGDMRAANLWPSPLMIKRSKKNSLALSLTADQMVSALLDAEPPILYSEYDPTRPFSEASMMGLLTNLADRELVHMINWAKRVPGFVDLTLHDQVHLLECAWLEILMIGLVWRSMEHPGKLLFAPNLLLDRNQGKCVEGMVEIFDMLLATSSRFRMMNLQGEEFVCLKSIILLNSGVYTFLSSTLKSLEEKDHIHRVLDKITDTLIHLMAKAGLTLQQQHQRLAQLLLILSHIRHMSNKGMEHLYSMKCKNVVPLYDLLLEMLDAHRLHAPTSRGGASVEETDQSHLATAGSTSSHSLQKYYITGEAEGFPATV
For assay [5] the target is unchanged. Briefly: qHTS assay to identify small molecule agonists of the estrogen receptor alpha (ER-alpha) signaling pathway using the BG1 cell line (AID 743079; active means well fitted curve in the direction sought with a large enough effect in the repeat runs; inconclusive means weak or mixed curves; inactive means no such curve, though single readings can be large; an effect the other way counts as inactive or inconclusive; further: nearly all actives have a fitted effect of over 20% in size; further: potency means the concentration at half of the fitted maximal effect). As to conditions: BG1Luc4E2 cells, ERE-luciferase agonist, 22 h; activation: at 70.3 µM (top of the series).
Assay [6] can be described thus: qHTS assay to identify small molecule antagonists of the estrogen receptor alpha (ER-alpha) signaling pathway using the BG1 cell line (AID 743080). Further: nearly all actives have a fitted effect of over 25% in size. Put shortly: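 Antagonist mode: compounds in DMSO were pinned onto BG1-Luc-4E2 cells alongside 17beta-estradiol agonist, incubated 21.5 h, and ERE-driven luciferase measured with ONE-Glo. Cytotoxicity was multiplexed using CellTiter-Fluor fluorescence.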

A short description of assay [7]: qHTS assay to identify small molecule antagonists of the estrogen receptor alpha (ER-alpha) signaling pathway using the BG1 cell line - cell viability counter screen (AID 743081; active means well fitted curve in the direction sought with a large enough effect in the repeat runs; inconclusive means weak or mixed curves; inactive means no such curve, though single readings can be large; an effect the other way counts as inactive or inconclusive;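 further: compound given together with 17beta-estradiol as the ER stimulus; nearly all actives have a fitted effect of over 45% in size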).
Another assay addresses Aromatase (Homo sapiens) (UniProt P11511). The experiment in a line: qHTS assay to identify aromatase inhibitors (AID 743083; active means well fitted curve in the direction sought with a large enough effect in the repeat runs; inconclusive means weak or mixed curves; inactive means no such curve, though single readings can be large; an effect the other way counts as inactive or inconclusive; further: nearly all actives have a fitted effect of over 55% in size).

We go through 16 compounds from PubChem BioAssay (Tox21).

Activity calls are given as the source filed them. Unless noted, the call rests on the fitted dose curve.

Chain of Aromatase (Homo sapiens) (P11511 whole entry, looked up): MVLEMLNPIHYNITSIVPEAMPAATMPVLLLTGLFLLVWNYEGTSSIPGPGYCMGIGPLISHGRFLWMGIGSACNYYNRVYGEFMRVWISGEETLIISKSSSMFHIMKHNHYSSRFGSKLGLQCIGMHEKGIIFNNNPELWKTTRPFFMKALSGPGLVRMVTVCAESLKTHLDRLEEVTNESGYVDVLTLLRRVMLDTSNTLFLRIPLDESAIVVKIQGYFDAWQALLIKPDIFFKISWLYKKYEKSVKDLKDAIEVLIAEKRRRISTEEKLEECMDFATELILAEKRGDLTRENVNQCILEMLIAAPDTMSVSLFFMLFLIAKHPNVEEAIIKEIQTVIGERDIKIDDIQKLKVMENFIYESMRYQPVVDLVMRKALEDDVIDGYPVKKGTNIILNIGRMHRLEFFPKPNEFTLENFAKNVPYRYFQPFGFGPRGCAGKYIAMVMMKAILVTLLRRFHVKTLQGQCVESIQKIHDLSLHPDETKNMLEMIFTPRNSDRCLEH

On to `CC1CC(OC(=O)C(O)c2ccccc2)CC(C)(C)C1` (stereo unspecified), for which the Potency entry in assay [1], in assay [2], in assay [3], in assay [4], in assay [5] and in assay [6] was “inactive” throughout. The Potency entry (in assay [7]; with Aromatase (Homo sapiens)) was “inactive” throughout.
For the compound `COC(=O)[C@H]1[C@H]2C[C@@H]3c4[nH]c5cc(OC)ccc5c4CCN3C[C@H]2C[C@@H](OC(=O)/C=C/c2cc(OC)c(OC)c(OC)c2)[C@@H]1OC`, the Potency result in assay [1], in assay [2], in assay [3], in assay [4], in assay [5] and in assay [6] was “inactive” throughout. For the same compound, the Potency entry (in assay [7]; with Aromatase (Homo sapiens)) was “inactive” in each case.
Take `Clc1ccc(COC(Cn2ccnc2)c2ccc(Cl)cc2Cl)c(Cl)c1` (stereo unspecified): the Potency entry in assay [2], in assay [3], in assay [4], in assay [5], in assay [6] and in assay [7] was “inactive” throughout.
Turning to `COc1cc(Br)c(C[N+]2(CCOCCC3CCC4CC3C4(C)C)CCOCC2)cc1OC` (stereo unspecified), the Potency result in assay [2], in assay [3], in assay [4], in assay [5], in assay [6] and in assay [7] was “inactive” each time.
With `O=C(O)[C@H](CC(=O)N1C[C@H]2CCCC[C@H]2C1)Cc1ccccc1`, the Potency entry (in assay [1]; in assay [2]; in assay [4]; in assay [6]; in assay [7]; with Aromatase (Homo sapiens)) was “inactive” in each case. Also, the Potency in assay [5] is 33.5 µM (active).
For `CCC(CN)CC(C)CCNCC(O)CNCC(C)CC(CC)CN` (stereo unspecified), the Potency result in assay [2], in assay [3], in assay [4], in assay [5], in assay [6] and in assay [7] was “inactive” each time. In addition, the Potency entry with Aromatase (Homo sapiens) was “inactive”.
With `CC[N+](C)(C)Cc1ccccc1Br`, the Potency entry in assay [2], in assay [3], in assay [4], in assay [5], in assay [6] and in assay [7] was “inactive” each time. Further, the Potency result with Aromatase (Homo sapiens) is “inactive”.
In the case of `Cc1cc(-n2c(=O)[nH]c(=O)n(C)c2=O)ccc1Oc1ccc(S(=O)(=O)C(F)(F)F)cc1`, the Potency in assay [1] is 9.44 µM (active). The Potency result (in assay [4]; in assay [7]; with Aromatase (Homo sapiens)) was “inactive” in each case.
For the compound `CC(CN(C)C)CN1c2ccccc2S(=O)(=O)c2ccccc21` (stereo unspecified), the Potency entry (in assay [1]; in assay [2]; in assay [3]; in assay [4]; in assay [5]; with Aromatase (Homo sapiens)) was “inactive” throughout.
On to `COc1ccc(C[C@H](C)NC[C@@H](O)c2ccc(O)c(NC=O)c2)cc1`, for which the Potency entry in assay [1], in assay [2], in assay [3], in assay [4] and in assay [5] was “inactive” throughout.
For the compound `CC(CN1c2ccccc2Sc2cccnc21)N(C)C` (stereo unspecified), the Potency entry in assay [1], in assay [2], in assay [3], in assay [5], in assay [6] and in assay [7] was “inactive” throughout. Moreover, the Potency result with Aromatase (Homo sapiens) was “inactive”.
For `CCCC(=O)Nc1c(I)cc(I)c(CC(CC)C(=O)O)c1I` (stereo unspecified), the Potency result in assay [1], in assay [2], in assay [3], in assay [4], in assay [5] and in assay [6] was “inactive” in each case. Besides, the Potency entry with Aromatase (Homo sapiens) is “inactive”.
With `C#C[C@]1(O)CC[C@H]2[C@@H]3CCC4=CCCC[C@@H]4[C@H]3C(=C)C[C@@]21CC`, the Potency result (in assay [2]; in assay [3]; in assay [6]; in assay [7]; with Aromatase (Homo sapiens)) was “inactive” each time. Also, the Potency was 2.39 µM [inconclusive] (active) in assay [4] and 1.88 µM (active) in assay [5].
Consider `C=Cc1c(C)c2cc3nc(cc4[nH]c(cc5nc(cc1[nH]2)C(C)=C5CCC(=O)OC)c(CCC(=O)O)c4C)[C@@]1(C)C3=CC=C(C(=O)OC)[C@H]1C(=O)OC`, for which the Potency entry (in assay [1]; in assay [3]; in assay [4]; in assay [5]; in assay [6]; in the assay with Aromatase (Homo sapiens)) was “inactive” throughout.
For the compound `COc1cc2[nH]c(C)c(CCN3CCN(c4ccccc4)CC3)c2cc1OC`, the Potency result in assay [1], in assay [2], in assay [3], in assay [4], in assay [5] and in assay [6] was “inactive” throughout. Further, the Potency entry (in assay [7]; with Aromatase (Homo sapiens)) was “inactive” each time.
In the case of `COC(=O)CCC(=O)CN`, the Potency entry in assay [2], in assay [3], in assay [4], in assay [5], in assay [6] and in assay [7] was “inactive” in each case. For the same compound, the Potency result with Aromatase (Homo sapiens) is “inactive”.
